Here are results for 40 compounds from the supplement of paper PMC8975748.

Each structure is given as a SMILES string. Where a name gives a salt, the structure may show the parent alone.

One test concerns Saccharomyces cerevisiae BY4741 SeMeCo community. Put plainly: z-score of subpopulation abundance vs DMSO median, subpopulation auxotrophic for HLM; higher = larger share of this subpopulation than in DMSO controls. The conditions noted are these: 10 µM; 24 h; SM minimal medium; subpopulation (auxotrophy): HLM. Put shortly:
(§1)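 Four plasmids, each restoring a single auxotrophy and encoding a distinct fluorescent protein, were carried by a Saccharomyces cerevisiae BY4741 community. After overnight growth to OD600 1.0 and dilution to 0.3, 70 µl per well was grown for 24 h in minimal SM medium on 384-well plates acoustically predosed with library drugs at 10 µM final. Following paraformaldehyde fixation, automated confocal microscopy was used, with single-auxotroph fluorescent strains defining thresholds and autofluorescence correction. Subpopulation abundance was then scored as a z-score against the vehicle-well median.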
Consider `CN(C)[C@@H](CCOc1cccc2ccccc12)c1ccccc1` [Dapoxetine HCl], for which the “z-score of subpopulation abundance” value is -0.47.
Consider `CC1(C)S[C@@H]2[C@H](NC(=O)Cc3ccccc3)C(=O)N2[C@H]1C(=O)O.CCN(CC)CCOC(=O)c1ccc(N)cc1` [Penicillin G Procaine], for which the “z-score of subpopulation abundance” value is 0.43.
With `Nc1ccc(S(=O)(=O)Nc2ccnn2-c2ccccc2)cc1` [Sulfaphenazole], the “z-score of subpopulation abundance” value was -0.29.
Still for that read-out and setting: the value for `C[C@@H]1CC(=O)NN=C1c1ccc(NN=C(C#N)C#N)cc1` [Levosimendan] was -0.43; that for `CCN1CCC[C@H]1CNC(=O)c1cc(S(N)(=O)=O)ccc1OC` [Levosulpiride] was -0.19; that for `COc1ccc2c(c1)c(CC(=O)OCC(=O)O)c(C)n2C(=O)c1ccc(Cl)cc1` [Acemetacin] was -0.3.
As for `CC[C@H]1OC(=O)[C@H](C)[C@@H](O[C@H]2C[C@@](C)(OC)[C@@H](O)[C@H](C)O2)[C@H](C)[C@@H](O[C@@H]2O[C@H](C)C[C@H](N(C)C)[C@H]2O)[C@](C)(O)C[C@@H](C)CN(C)[C@H](C)[C@@H](O)[C@]1(C)O` [Azithromycin], the “z-score of subpopulation abundance” value was determined as 0.46.
The same measure, in the same setting: the value for `CO/N=C(\C(=O)N[C@@H]1C(=O)N2C(C(=O)O)=C(CSc3nc(=O)c(O)nn3C)CS[C@H]12)c1csc(N)n1` [Ceftriaxone Sodium Trihydrate] was 0.5; that for `CCOC(=O)C1=C(C)NC(C)=C(C(=O)OC)C1c1cccc(Cl)c1Cl` (stereo unspecified) [Felodipine] was 8.73; that for `Nc1nc2ccc(OC(F)(F)F)cc2s1` [Riluzole] was 0.67.
The same measure, in the same setting: the value for `NC(=O)N1c2ccccc2CC(=O)c2ccccc21` [Oxcarbazepine] was -1.13; that for `CCCCC(F)(F)[C@@]1(O)CC[C@H]2[C@@H](CC(=O)[C@@H]2CCCCCCC(=O)O)O1` [Lubiprostone] was -1.01.
On the same count and under the same terms, the value for `CCN(CC)CCOC(=O)c1ccc(N)cc1` [Procaine HCl] was -0.24.
`O=C(O)CCC(=O)Nc1ccc(S(=O)(=O)Nc2nccs2)cc1` [Succinylsulfathiazole]: the “z-score of subpopulation abundance” value is -1.01.
Turning to `N[C@@H]1CONC1=O` [D-Cycloserine], the “z-score of subpopulation abundance” value came to 0.38.
Regarding `CCOC(=O)C1=C[C@]2(CC)CCCN3CCc4c(n1c1ccccc41)[C@@H]32` [Vinpocetine], the “z-score of subpopulation abundance” value worked out at 0.39.
Same read-out and setting: the value for `COc1ccc2cc(C(=O)O)ccc2c1` [6-Methoxy-2-naphthoic acid] was 3.71; that for `CCC(=O)c1c(O)cc(O)cc1O` [Flopropione] was 0.03; that for `Oc1c(Cl)cc(Cl)c(Cl)c1Cc1c(O)c(Cl)cc(Cl)c1Cl` [Hexachlorophene] was 8.62.
Same read-out and setting: the value for `CCCCCCCCc1ccc(CCC(N)(CO)CO)cc1` [Fingolimod] was -1.02; that for `CCCc1nc(C)c2c(=O)nc(-c3cc(S(=O)(=O)N4CCN(CC)CC4)ccc3OCC)[nH]n12` [Vardenafil HCl Trihydrate] was -0.16; that for `CCC(C)(C)C(=O)O[C@H]1C[C@@H](C)C=C2C=C[C@H](C)[C@H](CC[C@@H]3C[C@@H](O)CC(=O)O3)[C@H]21` [Simvastatin] was 3.79.
As for `COCCCN1CCC(NC(=O)c2cc(Cl)c(N)c3c2OCC3)CC1` [Prucalopride], the “z-score of subpopulation abundance” value was 0.6.
The same measure, in the same setting: the value for `CNCC[C@H](Oc1cccc2ccccc12)c1cccs1` [Duloxetine] was -0.37; that for `C1N2CN3CN1CN(C2)C3` [Methenamine] was 0.4; that for `O=C(Nc1cccc(C2=NCCN2)c1)Nc1cccc(C2=NCCN2)c1` [Imidocarb dipropionate] was -0.49.
The same measure, in the same setting: the value for `C[C@H]1c2cccc(O)c2C(O)=C2C(=O)[C@]3(O)C(O)=C(C(N)=O)C(=O)[C@@H](N(C)C)[C@@H]3[C@@H](O)[C@@H]21` [Doxycycline] was -0.1; that for `CCc1c2c(nc3ccc(OC(=O)N4CCC(N5CCCCC5)CC4)cc13)-c1cc3c(c(=O)n1C2)COC(=O)[C@]3(O)CC` [Irinotecan HCl Trihydrate] was 0.91; that for `C/C=C\c1ccc(O)c(OC)c1` [Isoeugenol] was -0.07.

Another test has the same test system. The test is described as follows: z-score of subpopulation abundance vs DMSO median, subpopulation auxotrophic for HUM; higher = larger share of this subpopulation than in DMSO controls. To be noted: 10 µM; 24 h; SM minimal medium; subpopulation (auxotrophy): HUM. In outline:
as §1
On to `CN(C)[C@@H](CCOc1cccc2ccccc12)c1ccccc1` [Dapoxetine HCl], for which the “z-score of subpopulation abundance” value is -0.28.
The same measure, in the same setting: the value for `CC1(C)S[C@@H]2[C@H](NC(=O)Cc3ccccc3)C(=O)N2[C@H]1C(=O)O.CCN(CC)CCOC(=O)c1ccc(N)cc1` [Penicillin G Procaine] was 0.86; that for `CC(=O)Oc1ccccc1C(=O)O` [Aspirin] was -0.14.
On the same count and under the same terms, the value for `C[C@@H]1CC(=O)NN=C1c1ccc(NN=C(C#N)C#N)cc1` [Levosimendan] was 0.67.
Still for that read-out and setting: the value for `CCN1CCC[C@H]1CNC(=O)c1cc(S(N)(=O)=O)ccc1OC` [Levosulpiride] was 0.24; that for `CN1CCN(CCCN2c3ccccc3Sc3ccc(C(F)(F)F)cc32)CC1` [Trifluoperazine 2HCl] was 0.42; that for `COc1ccc2c(c1)c(CC(=O)OCC(=O)O)c(C)n2C(=O)c1ccc(Cl)cc1` [Acemetacin] was 0.69.
In the case of `CC[C@H]1OC(=O)[C@H](C)[C@@H](O[C@H]2C[C@@](C)(OC)[C@@H](O)[C@H](C)O2)[C@H](C)[C@@H](O[C@@H]2O[C@H](C)C[C@H](N(C)C)[C@H]2O)[C@](C)(O)C[C@@H](C)CN(C)[C@H](C)[C@@H](O)[C@]1(C)O` [Azithromycin], the “z-score of subpopulation abundance” value came to 0.11.
The same measure, in the same setting: the value for `Clc1ccccc1C(c1ccccc1)(c1ccccc1)n1ccnc1` [Clotrimazole] was 7.76.
Same read-out and setting: the value for `CO/N=C(\C(=O)N[C@@H]1C(=O)N2C(C(=O)O)=C(CSc3nc(=O)c(O)nn3C)CS[C@H]12)c1csc(N)n1` [Ceftriaxone Sodium Trihydrate] was -2.14; that for `C[C@H](NCc1ccc(OCc2cccc(F)c2)cc1)C(N)=O` [Safinamide] was -0.17; that for `C[C@@H](O)[C@H]1C(=O)N2C(C(=O)O)=C([C@H]3CCCO3)S[C@H]12` [Faropenem Sodium] was 0.59.
Same read-out and setting: the value for `O=C1CCc2cc(OCCCCc3nnnn3C3CCCCC3)ccc2N1` [Cilostazol] was -0.31; that for `COc1cc(NS(=O)(=O)c2ccc(N)cc2)ncn1` [Sulfamonomethoxine] was 0.06.
For `NC(=O)N1c2ccccc2CC(=O)c2ccccc21` [Oxcarbazepine], the “z-score of subpopulation abundance” value was 0.19.
As for `CCCCC(F)(F)[C@@]1(O)CC[C@H]2[C@@H](CC(=O)[C@@H]2CCCCCCC(=O)O)O1` [Lubiprostone], the “z-score of subpopulation abundance” value is -1.08.
As to `CCCCCc1ccc(C)cc1O` [Amylmetacresol], the “z-score of subpopulation abundance” value is -0.2.
For `CCN(CC)CCOC(=O)c1ccc(N)cc1` [Procaine HCl], the “z-score of subpopulation abundance” value is -1.23.
On the same count and under the same terms, the value for `N[C@@H]1CONC1=O` [D-Cycloserine] was 0.3.
Still for that read-out and setting: the value for `CCOC(=O)C1=C[C@]2(CC)CCCN3CCc4c(n1c1ccccc41)[C@@H]32` [Vinpocetine] was 0.65.
On the same count and under the same terms, the value for `CCC(=O)c1c(O)cc(O)cc1O` [Flopropione] was -0.23.
For `CCCCCCCCc1ccc(CCC(N)(CO)CO)cc1` [Fingolimod], the “z-score of subpopulation abundance” value is -1.31.
In the case of `CC1(C)S[C@@H]2[C@H](NC(=O)[C@H](N)c3ccc(O)cc3)C(=O)N2[C@H]1C(=O)O` [Amoxicillin], the “z-score of subpopulation abundance” value was 0.4.
With `CCCc1nc(C)c2c(=O)nc(-c3cc(S(=O)(=O)N4CCN(CC)CC4)ccc3OCC)[nH]n12` [Vardenafil HCl Trihydrate], the “z-score of subpopulation abundance” value came to 0.81.
Take `CC[C@@]1(O)C(=O)OCc2c1cc1n(c2=O)Cc2cc3c(CN(C)C)c(O)ccc3nc2-1` [Topotecan HCl]: the “z-score of subpopulation abundance” value is -0.98.
As for `CCC(C)(C)C(=O)O[C@H]1C[C@@H](C)C=C2C=C[C@H](C)[C@H](CC[C@@H]3C[C@@H](O)CC(=O)O3)[C@H]21` [Simvastatin], the “z-score of subpopulation abundance” value was 1.9.
Still for that read-out and setting: the value for `CO/N=C(\C(=O)N[C@@H]1C(=O)N2C(C(=O)O)=C(CSc3nc(C)c(CC(=O)O)s3)CS[C@H]12)c1csc(N)n1` [Cefodizime Sodium] was -0.09; that for `CNCC[C@H](Oc1cccc2ccccc12)c1cccs1` [Duloxetine] was 0.24; that for `C1N2CN3CN1CN(C2)C3` [Methenamine] was 0.39.
On the same count and under the same terms, the value for `O=C(Nc1cccc(C2=NCCN2)c1)Nc1cccc(C2=NCCN2)c1` [Imidocarb dipropionate] was -0.49.
Still for that read-out and setting: the value for `CCc1c2c(nc3ccc(OC(=O)N4CCC(N5CCCCC5)CC4)cc13)-c1cc3c(c(=O)n1C2)COC(=O)[C@]3(O)CC` [Irinotecan HCl Trihydrate] was 0.52; that for `C/C=C\c1ccc(O)c(OC)c1` [Isoeugenol] was 0.5.
